± gives the standard deviation of the averaged measurements. Over roughly 25,000 sequences, “ln(normalized median fluorescence intensity)” has its median near 7.9; the highest 2% begin near 11. Only a selection was taken, and the highest values are over-represented in it overall.

The test system of this assay is PfAP2-I AP2 domain 3 (GST-tagged). In words: gcPBM binding intensity (ln(normalized median fluorescence intensity)); higher = stronger DNA binding. In a few lines:
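In this array assay, P. falciparum DNA-binding domains with a GST tag, expressed in E. coli, were applied for 1 h to primer-extended double-stranded 36-bp intergenic genomic probes and negative controls on an Agilent 4 × 180k array. Bound protein was visualised with Alexa488 anti-GST antibody at 488 nm. Binding intensity is the highest Masliner-normalised natural-log median intensity across replicate spots of either probe orientation.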
Take “AAAAAAAAAATTTTCGTGCACATAAGAAAATTTAAA [GTGCAC_site9788]”: the “gcPBM binding intensity (ln)” value was 10.3 ± 0.16.
On to “TTTTTTTTATGTATCACACATAATTTTTTATTATGA [CACACA_site5534]”, for which the “gcPBM binding intensity (ln)” value worked out at 7.63 ± 0.68.
“TTAAAAAACTATAATACACACCAAAAATATGCACAT [CACACA_site7079]”: the “gcPBM binding intensity (ln)” value came out at 9.44 ± 0.7.
The figure for “AAATAATTATTTATCACACATATGTATTTATATATA [CACACA_site4589]” is 7.66 ± 0.43; for “TTATTAAAAATGGTATGTACGCACATAATATATATA [XGTACX_site3230]” it is 8.56 ± 0.51.
For “CATTTTGTTTTAAAGTGTACATTATGTAATATAAAA [XGTACX_site647]”, the “gcPBM binding intensity (ln)” value amounted to 7.84 ± 0.43.
The figure for “TTCATTTTTTGCTTTCAACACACATACAATATATAT [CACACA_site9369]” is 8.01 ± 0.49.
On to “ATGTTCATTATATGCACACATATATATAAATGTAAT [CACACA_site2908]”, for which the “gcPBM binding intensity (ln)” value stood at 9.34 ± 0.3.
As for TATATATATATATATGTGCACATATTTATATGTTTT, the “gcPBM binding intensity (ln)” value was 9.85 ± 0.22.
The figure for CACATTAATTTTTGGGTGCACTTGGGAAATTTTGGT is 10.9 ± 0.51; for ATACCTATTTGATGAGTGCATTATCCAATATATGTA it is 11.3 ± 0.65; for TGATATAAAATTAAAGTGCAAAAAAAAAATAAAAAA it is 10.06 ± 0.078.
The same measure for “TATAAATATTTATGTACACACATATACATGTTGAAT [CACACA_site5684]”: 7.95 ± 0.43.
Turning to “ACAAATCTAAGATAGTGTACATTTATATATATATAT [XGTACX_site8740]”, the “gcPBM binding intensity (ln)” value amounted to 9.4 ± 0.24.
The same measure for “TAAAAAATAAAATACACACACATATTTATATTTATA [CACACA_site6737]”: 7.41 ± 0.4; for “TAAATATATATCATCACACACACATACATAAATATA [CACACA_site183]”: 7.72 ± 0.47; for “ATAAAATATCAATACCGTACACAAGCAGGTAAAATA [XGTACX_site3719]”: 7.82 ± 0.8.
The same measure for “TCTTTCAATATTAATGCATGTTAATAATAAATTTTA [TGCATGCA_site448]”: 7.96 ± 0.57; for “TATAAGAGGATATATACACACAAAAATATGTACAGT [CACACA_site6885]”: 7.92 ± 0.52; for “TACAATGAAAAAATAACATGCAATTATATTTCTCTT [TGCATGCA_site833]”: 8.23 ± 0.74.
As to “ATAAATTCATACATTTGTACACAAAAAAAAAAAAAA [XGTACX_site2435]”, the “gcPBM binding intensity (ln)” value is 8.12 ± 0.57.
In the case of “TATTATAATATTTATACACACATAATTTTGATAAAT [CACACA_site583]”, the “gcPBM binding intensity (ln)” value stood at 7.68 ± 0.4.
“AAAAGGGAAATAAAATAAAAAAAGAAACATATATAG [CACACA_negctrl_site455]”: the “gcPBM binding intensity (ln)” value is 7.72 ± 0.76.
The same measure for “TATTCGTGCAATAGTAGTACACTTATAAATTATTCT [XGTACX_site4899]”: 10.7 ± 0.61; for “TTTTTTAAATTGGTAGTGCAATATGATTGAACAAAA [GTGCAC_site9715]”: 10.9 ± 0.79.
Consider “AAAATATAAAATAATGCACACATAAACAAAAAATCA [CACACA_site8382]”, for which the “gcPBM binding intensity (ln)” value was found to be 10.8 ± 0.96.
“AAAAAATAGAATATAAAAATAAAGGAATTAAATTAA [XGTACX_negctrl_site420]”: the “gcPBM binding intensity (ln)” value turned out to be 7.33 ± 0.75.
With “TATAAATACTAAAAAAGTACAAAATTTCATAAAAAA [XGTACX_site2709]”, the “gcPBM binding intensity (ln)” value is 7.82 ± 0.59.
As for “AAAGAAAACGGACTTTGTACTTAAATATAATATAAA [XGTACX_site8585]”, the “gcPBM binding intensity (ln)” value is 7.69 ± 0.34.
The same measure for “AAAATTTAATATAATGCACACATAAAAAAAAAAAAT [CACACA_site8425]”: 11.1 ± 1.
For “CGTTATATCAAAGGAGTGCATTATGAATACGTTTTA [GTGCAC_site9837]”, the “gcPBM binding intensity (ln)” value is 11.4 ± 0.65.
The figure for “AATATAAACCCAAACACACACATATATATATATATA [CACACA_site268]” is 9.4 ± 0.37; for “TAAAAAATTTTCGCGTGTACGCAAGAAAAAAAAAAT [XGTACX_site3058]” it is 8.04 ± 0.72.
In the case of “ATACACACTCAAAAAAGTACTTAACTACATGAATTG [XGTACX_site6366]”, the “gcPBM binding intensity (ln)” value was determined as 7.79 ± 0.55.
With “ATATATATATATATATGTACATATTATTATTTTGAT [XGTACX_site4752]”, the “gcPBM binding intensity (ln)” value came out at 9.22 ± 0.49.
“TAATTAAAATTAAGAAGTACATTTTACTTTTAATGC [XGTACX_site5120]”: the “gcPBM binding intensity (ln)” value came to 7.61 ± 0.63.
Consider “AAATCCATATAGGATTGTACATATATTATATATATA [XGTACX_site8818]”, for which the “gcPBM binding intensity (ln)” value came to 8.46 ± 0.39.
The figure for “CAAAATATTTTTATAACACACATATATATAATGTGC [CACACA_site4767]” is 7.8 ± 0.52; for “TTAAAAGAATATAATGCACACATTATTTTATTTTAT [CACACA_site3772]” it is 10.9 ± 0.73.
Consider “ATATATATATAAAGTTGTACATTTTTTATTTTTTCA [XGTACX_site7847]”, for which the “gcPBM binding intensity (ln)” value was 9.09 ± 0.16.
For “TTGTTCTATATATATGCATGCACGTATGTTAAATTA [TGCATGCA_site659]”, the “gcPBM binding intensity (ln)” value turned out to be 11.3 ± 0.23.
As to “AATAGTAAAAATCACTGTACGTTTATTTTTAAAATG [XGTACX_site1035]”, the “gcPBM binding intensity (ln)” value was determined as 7.79 ± 0.28.
Turning to “ATATATCATAAATAAATGAAAATATTTTCTATGTGT [CACACA_negctrl_site689]”, the “gcPBM binding intensity (ln)” value turned out to be 7.77 ± 0.62.
For “AATAATATATATTACACACGCATCGTTCATTTATTT [CACACA_site2391]”, the “gcPBM binding intensity (ln)” value was 7.87 ± 0.92.
“ATATATACATATAAATGTACATAATTATTATGCACA [XGTACX_site1261]”: the “gcPBM binding intensity (ln)” value worked out at 11.3 ± 0.82.
Consider “AATTTATTAAAAAAATGTACTTATTTTTTTGTATAA [XGTACX_site5844]”, for which the “gcPBM binding intensity (ln)” value was 7.61 ± 0.11.
For the sequence “AATTATTGTGAAGGGAAAACAAAAAAGTTTATAATT [CACACA_negctrl_site1337]”, the “gcPBM binding intensity (ln)” value was 8.01 ± 0.72.
For “CATATTGGTATGCTCATGCACTTTTATTTTGTTATT [GTGCAC_site9553]”, the “gcPBM binding intensity (ln)” value came to 8.52 ± 0.53.
For “TAAATTAAAAAACATAAACTATTGGAAACGCATTGA [CACACA_negctrl_site935]”, the “gcPBM binding intensity (ln)” value stood at 7.57 ± 0.64.
The same measure for “ATAGTAATGCATAAATATATATTATATATATATATA [XGTACX_negctrl_site576]”: 9.21 ± 0.49; for “TGTTATATAATTTAGCGTACAGGTTATAGGACGGAT [XGTACX_site8823]”: 8.5 ± 0.35.
In the case of TTCTATTTTTTAAAAGTGCATATTATAAATATATAT, the “gcPBM binding intensity (ln)” value stood at 9.63 ± 0.11.
For the sequence TTATCATTTGCCATTGTGCACTTATATGCTCACATT, the “gcPBM binding intensity (ln)” value turned out to be 10.97 ± 0.028.
“TATTAATGATAAGAATATTTTATATGATACATGCAT [CACACA_negctrl_site923]”: the “gcPBM binding intensity (ln)” value is 7.46 ± 0.68.
Consider “ATCAAAATGTTAAAGATACACACCTAACAAACACAA [CACACA_site955]”, for which the “gcPBM binding intensity (ln)” value was determined as 7.96 ± 0.19.
“AAATAAAAAGGGTGCACACAAAAATATATATATATA [CACACA_site1728]”: the “gcPBM binding intensity (ln)” value came out at 11 ± 0.84.
As for “CATTAATTTAATAAATGTACATAAAATATATATTAT [XGTACX_site8085]”, the “gcPBM binding intensity (ln)” value came out at 7.89 ± 0.36.
Regarding “AGTACATTTTTGTGTGTGCACTAATATTATATACTT [GTGCAC_site9568]”, the “gcPBM binding intensity (ln)” value was 11.3 ± 0.62.

These data come from the supplement of paper PMC11417369.
